For test [1], the target named is Glutathione peroxidase 1 (Homo sapiens) (UniProt P07203). The test is described as follows: Primary qHTS Assay for Inhibitors of Recombinant Selenoprotein Glutathione Peroxidase 1 (GPX1) (AID 1845191). Also: nearly all actives have a fitted effect of over 65% in size. Also: potency is read from the fitted curve at half-maximal effect. As to activity, negative = inhibition: % is scaled to controls: 0 for no effect and ±100 for the full control effect. The method, boiled down: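 NADPH consumption tracked by fluorescence at 340/450 nm between t=0 and t=15 min, room temperature. Final mix: 10 nM GPX1, 100 nM glutathione reductase, 1 mM GSH, 0.5 mM NADPH, 0.5 mM cumene hydroperoxide, 0.01% BSA; 30 min compound–enzyme preincubation.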
Glutathione peroxidase 1 (Homo sapiens), sequence (P07203 whole entry, looked up): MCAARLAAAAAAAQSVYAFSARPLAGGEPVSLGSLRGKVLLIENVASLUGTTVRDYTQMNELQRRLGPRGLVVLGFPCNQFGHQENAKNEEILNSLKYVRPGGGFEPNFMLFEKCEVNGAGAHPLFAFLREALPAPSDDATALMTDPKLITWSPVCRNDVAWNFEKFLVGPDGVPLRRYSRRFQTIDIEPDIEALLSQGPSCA
Background: qHTS replaces the single test concentration by a dilution series.

The target of test [2] is Phospholipid hydroperoxide glutathione peroxidase GPX4 (Homo sapiens) (UniProt P36969). The test is described as follows: Primary qHTS Assay for Inhibitors of Recombinant Selenoprotein Glutathione Peroxidase 4 (GPX4) (AID 1845192). Also: nearly all actives have a fitted effect of over 65% in size. Also: potency is read from the fitted curve at half-maximal effect. As to activity change, negative = inhibition: series mostly up to about 50 µM; % is scaled to controls: 0 for no effect and ±100 for the full control effect. Put shortly: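 NADPH consumption followed by fluorescence at 340/450 nm, t=0 and after 15 min at room temperature. Reaction started with cumene hydroperoxide (0.5 mM final) after 30 min compound–GPX4 preincubation; final 200 nM GPX4, 100 nM GR, 1 mM GSH, 0.5 mM NADPH.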
Phospholipid hydroperoxide glutathione peroxidase GPX4 (Homo sapiens), sequence (P36969 whole entry, looked up): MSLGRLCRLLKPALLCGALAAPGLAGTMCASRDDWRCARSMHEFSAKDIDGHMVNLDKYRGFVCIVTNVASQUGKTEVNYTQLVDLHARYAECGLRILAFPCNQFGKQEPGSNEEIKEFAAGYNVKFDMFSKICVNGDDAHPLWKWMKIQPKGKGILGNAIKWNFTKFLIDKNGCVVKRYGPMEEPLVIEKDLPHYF

The target of test [3] is Luciferin 4-monooxygenase (Photinus pyralis) (UniProt P08659). The test is described as follows: Primary firefly luciferase (FLuc) qHTS assay for identification of artifact compounds. (AID 1845220). Also: nearly all actives have a fitted effect of over 60% in size.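 As to activity change, negative = inhibition: series mostly up to about 54 µM; plate controls were DMSO vehicle for no effect and no enzyme for full effect.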 The method, boiled down: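 Cell-free, 1536-well qHTS. Buffer pH 7.6 with 0.01% Tween-20 and 0.05% BSA; 10 uM D-luciferin, 10 uM ATP; 10 nM P. pyralis luciferase; luminescence after 5 min.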

A short description of test [4]: Primary fluorescence-based thiol-reactive (MSTI) qHTS assay for identification of artifact compounds. (AID 1845221). Also: nearly all actives have a fitted effect of over 65% in size. Also: potency is read from the fitted curve at half-maximal effect.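 As to activity change, negative = thiol reactive: series mostly up to about 54 µM; thiol-reactive compounds lower the probe fluorescence signal.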 The method, boiled down:
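Curve-fitted percent inhibition (4-parameter Hill) derived from fluorescence, Ex 525/Em 598 nm, scaled with Acetyl-MSTI and MSTI; 1 h incubation at room temperature.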

In test [5] the test system is Nanoluciferase (engineered Oplophorus gracilirostris luciferase). As to the kind of experiment: Primary Nanoluciferase (NLuc) qHTS assay for identification of artifact compounds. (AID 1845222).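 Also: series mostly up to about 54 µM; 0% = DMSO and -100% = no enzyme.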 The method, boiled down: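 Compounds are pinned into diluted (1:55) conditioned medium of NLuc-expressing S16 cells and held 15 min at room temperature protected from light. Nano-Glo substrate follows, and luminescence is read 5 min later.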

Test [6] can be described thus: Primary redox qHTS assay for identification of artifact compounds. (AID 1845223).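 Also: 0% = DMSO and 100% = reference compound.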 The method, boiled down:
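Redox-cycling detection via DTT (250 uM final) oxidation coupled to Amplex Red (25 uM)/HRP (250 mU/mL) in HBSS. 15 min preincubation plus 30 min after DTT, room temperature. Ex/Em 525/598 nm; 4-parameter Hill fit against DMSO and 10 uM DA3003.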

Molecules are shown by their SMILES. Unmarked numbers belong to inactive results. Results filed as inconclusive are left out. Activity calls are given as the source filed them. Calls follow the shape of the dose curve; as a rule, active = well fitted curve in the direction sought with a large enough effect; inconclusive = small, poorly fitted or top-dose-only effect, or another doubt; inactive = no such curve, though single readings can be large; an effect the other way counts as inactive or inconclusive.

Consider `NC[C@@](O)(c1ccc(Cl)cc1)c1ccc(-c2cn[nH]c2)cc1`, for which the Potency entry in test [1], in test [2], in test [3], in test [4], in test [5] and in test [6] was “inactive” throughout.

With `CO[C@H]1C[C@@H]2CC[C@@H](C)[C@@](O)(O2)C(=O)C(=O)N2CCCC[C@H]2C(=O)O[C@H]([C@H](C)C[C@@H]2CC[C@@H](OP(C)(C)=O)[C@H](OC)C2)CC(=O)[C@H](C)/C=C(\C)[C@@H](O)[C@@H](OC)C(=O)[C@H](C)C[C@H](C)/C=C/C=C/C=C/1C`, the Potency entry in test [1], in test [2], in test [3], in test [4], in test [5] and in test [6] was “inactive” each time.

`CCn1c(=O)c(-c2ccn[nH]2)cc2c(C)nc(N)nc21`: the Potency in test [1] is 4.09 µM (active); in test [2] it was 2.55 µM (active). Besides, the Potency result in test [3], in test [4], in test [5] and in test [6] was “inactive” each time.

With `C=C1C[C@]23C[C@H]1CC[C@H]2[C@@]12CC[C@H](O)[C@@](C)(C(=O)O1)[C@H]2[C@@H]3C(=O)O`, the Potency result in test [1], in test [2], in test [3], in test [4], in test [5] and in test [6] was “inactive” throughout.

Regarding `CCC(=O)O[C@H]1C(C)(C)[C@H]([C@@H](O)C(=O)OC)[C@]2(C)C(=O)[C@@]1(O)[C@H]1O[C@]13C1CC(=O)O[C@@H](c4ccoc4)[C@]1(C)CCC32` (stereo partly specified), the Potency entry in test [1], in test [2], in test [3], in test [4], in test [5] and in test [6] was “inactive” throughout.

With `CC(=O)c1cc(C(=O)N[C@@H](C)Cn2ccc(-c3ccc(C#N)c(Cl)c3)n2)[nH]n1`, the Potency result in test [1], in test [2], in test [3], in test [4], in test [5] and in test [6] was “inactive” in each case.

As for `COc1cc(Nc2nc3c(s2)CCCC3c2ccc(F)cc2)ccc1-n1cnc(C)c1` (stereo unspecified), the Potency entry in test [1], in test [2], in test [3], in test [5] and in test [6] was “inactive” throughout. For the same molecule, in test [4], the Potency is 11.9 µM (active).

Regarding `COc1cc(O)cc(C)c1C(=O)O[C@@H]1[C@H](O)[C@@H](CO)O[C@H]1n1ccc(=O)[nH]c1=O`, the Potency entry in test [1], in test [2], in test [3], in test [4], in test [5] and in test [6] was “inactive” in each case.

On to `COc1ccc(CCO[C@@H]2O[C@H](CO[C@@H]3OC[C@H](O)[C@H](O)[C@H]3O)[C@@H](O)[C@H](O)[C@H]2O)cc1`, for which the Potency result in test [1], in test [2], in test [3], in test [5] and in test [6] was “inactive” throughout. Also, the Potency in test [4] was 10.3 µM (active).

For `COc1cc(NC(=O)Nc2cccc(CNC(=O)O[C@H]3CCOC3)c2)ccc1-c1cnco1`, the Potency entry in test [1], in test [2], in test [3], in test [4], in test [5] and in test [6] was “inactive” throughout.

As to `CCCN1CCC(c2cccc(S(C)(=O)=O)c2)CC1`, the Potency entry in test [1], in test [2], in test [3], in test [4], in test [5] and in test [6] was “inactive” throughout.

In the case of `COc1cc(/C=C/C(=O)O[C@H]2[C@H](O)[C@@H](CO)O[C@@]2(CO)O[C@H]2O[C@H](CO)[C@@H](O)[C@H](O)[C@H]2O)ccc1O`, the Potency result in test [1], in test [2], in test [3], in test [4], in test [5] and in test [6] was “inactive” each time.

Turning to `C[C@@H]1CCC2C(C)(C)[C@H](O)CC[C@]2(C)[C@@]12Cc1c(O)cc3c(c1O2)CN([C@@H](CCC(=O)O)C(=O)O)C3=O` (stereo partly specified), the Potency result in test [1], in test [2], in test [3], in test [4], in test [5] and in test [6] was “inactive” each time.

As for `CC(Oc1cc(-n2cnc3ccc(CN4CCN(C)CC4)cc32)sc1C(N)=O)c1ccccc1C(F)(F)F` (stereo unspecified), the Potency entry in test [1], in test [2], in test [3], in test [4], in test [5] and in test [6] was “inactive” in each case.

For the molecule `C=C1C[C@@]23CCC4[C@@](C)(CCC[C@@]4(C)C(=O)OC)C2CC[C@@H]1C3` (stereo partly specified), the Potency result in test [1], in test [2], in test [3], in test [4], in test [5] and in test [6] was “inactive” each time.

For `CC(=O)OC1CC2(C)C3=CCC4(C)C5C(O)C(O)C(C(C)C)C5(C)CCC4(C)C3CCC2C(C)(C)C1OC1OC(CO)C(O)C(O)C1O` (stereo unspecified), the Potency entry in test [1], in test [2], in test [3], in test [4], in test [5] and in test [6] was “inactive” each time.

Consider `CC1(O)CC(O)C2(O)C=COC(O[C@@H]3O[C@H](CO)[C@@H](O)[C@H](O)[C@H]3O)C12` (stereo partly specified), for which the Potency entry in test [1], in test [2], in test [3], in test [5] and in test [6] was “inactive” in each case. Besides, the Potency in test [4] was 11.7 µM (active).

Take `COc1cc2c(cc1OC)CC(=O)N(CCCNC[C@H]1Cc3cc(OC)c(OC)cc31)CC2`: the Potency entry in test [1], in test [2], in test [3], in test [4], in test [5] and in test [6] was “inactive” throughout.

On to `Nc1ncnc2c1ncn2CCNCCCCCO`, for which the Potency entry in test [1], in test [2], in test [3], in test [4], in test [5] and in test [6] was “inactive” in each case.

On to `CC12CCC3c4ccc(OC5OC(C(=O)O)C(O)C(O)C5O)cc4CCC3C1CCC2O` (stereo unspecified), for which the Potency result in test [1], in test [2], in test [3], in test [4], in test [5] and in test [6] was “inactive” throughout.

`CC(=O)C1=C(C)N(c2cccc(C(F)(F)F)c2)C(=O)N[C@H]1c1ccc(C#N)nc1`: the Potency entry in test [1] and in test [2] was “inactive” each time. Also, in test [3], the activity change, negative = inhibition was -8.43% [at 11.6 µM]. In test [4], the activity change, negative = thiol reactive is 33.4% [at 11.5 µM]. For the same molecule, the activity, negative = inhibition in test [5] was -1.73% [at 11.6 µM]. Moreover, the redox activity (% of DA3003) in test [6] was -3.41% [at 11.5 µM].

Source of the values: PubChem BioAssay (NCATS).
